# Assay outcomes from PubChem.
# Only some compounds are listed: those with a hit (about 4.6% of all), similar ones and a draw of the others.
# TRHR agonist: qHTS for Small Molecule Agonists and Allosteric Enhancers of Human TRH Receptor: Primary Screen for Agonists; Thyrotropin-releasing hormone receptor (Homo sapiens), P34981; activation, % at 2 µM; AID 493084, 2011; 360,000 tested, 0.18% active; TRHR cells, calcium flux fluo-8, FDSS agonist mode; also: 0% is about no effect
# Target sequence (P34981 whole entry, looked up): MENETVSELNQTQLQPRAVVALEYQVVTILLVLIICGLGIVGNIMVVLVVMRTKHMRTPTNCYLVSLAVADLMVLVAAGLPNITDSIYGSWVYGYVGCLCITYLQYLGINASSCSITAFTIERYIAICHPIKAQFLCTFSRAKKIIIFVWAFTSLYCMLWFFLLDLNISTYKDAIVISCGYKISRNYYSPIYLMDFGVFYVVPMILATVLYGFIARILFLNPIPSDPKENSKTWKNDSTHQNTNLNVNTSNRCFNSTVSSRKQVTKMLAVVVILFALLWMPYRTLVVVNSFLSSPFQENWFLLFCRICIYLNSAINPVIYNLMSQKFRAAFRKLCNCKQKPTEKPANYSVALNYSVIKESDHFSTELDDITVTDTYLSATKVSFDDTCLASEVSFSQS
#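 TRHR-expressing cells, plated overnight in medium with 10% serum, were loaded with fluo-8 calcium dye at room temperature. After a 10 s baseline, library compound was pin-added and calcium release was recorded kinetically (ex 480/em 530) as agonist response.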
# D1 PAM: Potentiators of Human D1 Dopamine Receptor: qHTS; potentiation, % at 10 µM; AID 504651, 2011; 360,000 tested, 0.036% active; D(1A) dopamine receptor (Homo sapiens), P21728; HEK293 TREx D1 cells, calcium flux, dopamine EC20 potentiation; in the data active = potentiation above about 30%; also: 0% is about no effect
# D1 antagonist: Antagonist of Human D 1 Dopamine Receptor: qHTS | D(1A) dopamine receptor (Homo sapiens), P21728 | HEK293 TREx D1 cells, calcium flux, dopamine EC80; hits give low values | activity change, negative = inhibition, % at 10 µM | 360,000 tested, 3.2% active | AID 504652, 2011; in the data active = activity change below about -30%; also: % is scaled to controls: 0 for no effect and ±100 for the full control effect
#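 Using tetracycline-induced force-coupled D1 Hek293 cells and a calcium dye, signals were followed for 180 s after compound, then for 180 s after EC80 dopamine, to detect inhibitors.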
# TRHR PAM: qHTS for Small Molecule Agonists and Allosteric Enhancers of Human TRH Receptor: Primary Screen for Enhancers. Thyrotropin-releasing hormone receptor (Homo sapiens), P34981. TRHR cells, fluo-8 calcium fluorescence, EC20 TRH enhancement. enhancement, % at 2 µM. 360,000 tested, 0.66% active. AID 493056, 2011; in the data active = enhancement above about 30%; also: 0% is about no effect
#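 Enhancer read-out: after compound pinning and an initial kinetic agonist-mode read, an EC20 of TRH (10 nM final) was injected and fluo-8 calcium signal (Ex 480/Em 530) followed at 1 s/cycle for 100 cycles in TRHR-expressing cells.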
# D1 agonist: Allosteric Agonists of the Human D1 Dopamine Receptor: qHTS; D(1A) dopamine receptor (Homo sapiens), P21728; HEK293 T-REx D1 cells, calcium flux, agonist mode; activation, % at 2 µM; 360,000 tested, 1% active; AID 504660, 2011; also: 0% is about no effect
#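 Agonism was scored from calcium flux recorded over 180 s (1 read/s) after pintool compound addition, following a 10-cycle baseline. Cells were inducible force-coupled HEK293 TREx D1, plated overnight at 30 C and loaded with no-wash calcium dye.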
# * marks the source's active call; other numbers are inactive results; · = no result shown. Rule as the data show it, unless noted: active = activation above about 30%; inactive = the rest.
SMILES,TRHR agonist,D1 PAM,D1 antagonist,TRHR PAM,D1 agonist
COc1ccccc1Nc1nc(N)nc(CSc2nncn2C)n1,0,2,2,3,1
Cn1c(=O)c2c(nc(NCc3cccnc3)n2Cc2ccccc2Cl)n(C)c1=O,0,17,-3,3,1
O=C(O)C1=C[C@@H](c2coc3ccccc3c2=O)C[C@@H](OCc2ccc(CO)cc2)O1,0,0,-22,-5,-5
O=[N+]([O-])c1ccc(S(=O)(=O)c2ccccc2)nc1,-1,-14,-40*,-7,0
CC/C(=N\Nc1ccc([N+](=O)[O-])cc1)c1ccccc1,-1,-10,-34*,7,24
Cc1cc2cc(C)c(NCCNC(=O)c3ccccc3Cl)nc2cc1C,-2,-9,-26,-1,9
Cc1ccc2c(CC(=O)Nc3ccc(S(=O)(=O)N4CCCC(C)C4)cc3)coc2c1 (stereo unspecified),2,2,-3,0,6
CC(C)c1ccc(NC(=O)Nc2cnccn2)cc1,0,-5,15,-1,1
Cc1ccc(C(=O)N[C@@H](C)CN2C3=NC[C@H](C(C)C)N3C[C@H]2Cc2ccc(O)cc2)cc1Br,0,-6,-57*,-5,-2
Cc1nc(SCc2ccccc2F)c2cnn(-c3ccccc3)c2n1,0,-7,-6,1,1
CCN1CCN(c2cc(C)c3cc(NC(=O)c4cccc(Cl)c4)ccc3n2)CC1,0,-1,7,6,4
COC(=O)/C(=C\c1c[nH]c2ccccc12)NC(C)=O,0,-2,-7,3,2
CN(C(=O)CN1C(=O)/C(=C/c2ccc(F)cc2)SC1=S)C1CCS(=O)(=O)C1 (stereo unspecified),0,-7,-2,-5,3
O=C(Nc1ccccc1)Nc1cc(OCC(F)(F)F)cc(OCC(F)(F)F)c1,1,-10,-33*,-13,22
COC1=C/C(=C/c2c(N)n3cc(C)sc3nc2=O)C=CC1=O,9,-4,5,15,30*
CCn1nc(C)c(CN2CCC(n3nccc3NC(=O)c3ccc4c(c3)OCO4)CC2)c1C,0,5,-1,-3,2
O=C(NCCCN1CCN(c2ccccc2F)CC1)c1ccc2nc(CCc3ccccc3)oc2c1,0,-5,-31*,7,19
CCOc1ccc(Cn2cc(F)c(=O)[nH]c2=O)cc1,1,-2,-30,-2,0
COc1ccc(OC)c(NC(=S)N2CCCC2)c1,0,-3,2,9,1
O=C(CN1C(=O)/C(=C/c2cccc(Br)c2)SC1=S)Nc1cccnc1,1,6,12,-4,2
Cn1c(NCCCN2CCOCC2)nc2c1c(=O)n(Cc1ccc(Cl)cc1)c(=O)n2C,0,0,-5,-5,3
CCOC(=O)c1ccc(-n2nc(C)cc2C)cc1,-1,-6,5,0,2
O=C(Nc1ccc(F)c(Cl)c1)C1CCCN(S(=O)(=O)c2cccc3nsnc23)C1 (stereo unspecified),2,2,-11,-7,-1
Cc1cccc(CNC(=O)c2ccc3nc(Cc4ccccc4)oc3c2)c1,1,-4,-31*,-1,31*
Cc1ccc2cc(CN(CC3CCCO3)C(=S)NCc3ccco3)c(=O)[nH]c2c1C (stereo unspecified),1,-12,2,34*,3
SMILES,TRHR agonist,D1 PAM,D1 antagonist,TRHR PAM,D1 agonist
CSC1=NCCN1C(=O)Cc1ccc(F)cc1,0,·,14,4,1
O=C(Cn1cnc2c(nnn2-c2ccccc2)c1=O)NCc1ccc(F)cc1,-1,-4,-60*,-1,1
CCN(CC)c1ccc(/C=C(\C#N)C(=O)c2ccc(Br)cc2)cc1,109*,-10,-48*,7,259*
Cc1ccc(CS(=O)(=O)CCC(=O)NCc2cccs2)cc1,-1,-8,-32*,3,-1
Cc1sc(NC(=O)CSc2nnc3scc(-c4ccccc4)n23)c(C#N)c1C,-1,0,0,-1,1
C=CCNC(=O)c1onc(CSc2ccc(F)c(F)c2)c1C(=O)O,0,1,136,4,31*
CN(CC/C=C1/c2ccccc2CSc2ccccc21)CCCO,3,-8,-30,-5,31*
COc1ccc(S(=O)(=O)N2CCN(c3ccccc3F)CC2)cc1-c1noc(C)n1,74*,-3,-34*,-7,6
CC(C)N(Cc1nc(-c2ccccc2)no1)C(=O)CCCN1C(=O)c2ccccc2C1=O,0,-6,-49*,9,5
COc1ccccc1C(=O)Nc1cccc(C(=O)OCc2cc(=O)n3cc(C)sc3n2)c1,-1,1,-31*,0,0
Cc1cccc(/N=C/c2sc3ccccc3c2O)n1,10,-6,3,14,52*
COc1ccccc1OCCn1cc(C(=O)c2ccco2)c2ccccc21,1,-5,-7,-2,24
COc1cccc(CC2(CO)CCCN(C/C=C/c3ccccc3OC)C2)c1 (stereo unspecified),-1,-4,19,10,33*
CCOc1ccccc1CNS(=O)(=O)c1ccc(-c2cnc(C3CC3)o2)cc1,1,-3,1,9,13
Cc1ccc(-c2nn(-c3ccccc3)cc2CSC(=N)N)cc1,2,1,32,6,51*
Cc1cccc(C)c1OCc1cc(C(=O)N2CCC(c3ccncc3)CC2)no1,-1,-6,-42*,5,12
COc1ccc(CN2CCN(C(=O)c3ccc(CNS(=O)(=O)c4ccc(C)cc4)cc3)CC2)c(OC)c1OC,0,-8,-30*,-4,7
COC(=O)c1ccc(OC)c(NS(=O)(=O)c2ccc(-n3cnnn3)cc2)c1,-1,·,-18,12,8
COc1ccc(/C=C(/C(=O)c2cccs2)N2C=CC=CC2=C(C#N)C#N)cc1,1,-7,-24,-1,1
CN(C)c1ccc(/C=c2\sc3nc(-c4ccccc4)nn3c2=O)cc1,6,-9,-57*,-3,6
COc1ccc(S(=O)(=O)N2CCC(O)(c3ccc(Cl)cc3)CC2)cc1OC,0,-4,-23,-1,0
Cc1cc(C=C2C(=O)c3ccccc3C2=O)c(C)n1-c1cccc(C(=O)O)c1,9,-2,-4,4,8
